ST2 IL33 inh: IL1RL1 inhibition; inhibition, % for hits at 17 µM; AlphaLISA ST2-Fc/biotin-IL-33 interaction, 1 h; 78,000 tested, 2.3% active; Q01638; in the data active = inhibition above about 30%
Target sequence (Q01638 whole entry, looked up): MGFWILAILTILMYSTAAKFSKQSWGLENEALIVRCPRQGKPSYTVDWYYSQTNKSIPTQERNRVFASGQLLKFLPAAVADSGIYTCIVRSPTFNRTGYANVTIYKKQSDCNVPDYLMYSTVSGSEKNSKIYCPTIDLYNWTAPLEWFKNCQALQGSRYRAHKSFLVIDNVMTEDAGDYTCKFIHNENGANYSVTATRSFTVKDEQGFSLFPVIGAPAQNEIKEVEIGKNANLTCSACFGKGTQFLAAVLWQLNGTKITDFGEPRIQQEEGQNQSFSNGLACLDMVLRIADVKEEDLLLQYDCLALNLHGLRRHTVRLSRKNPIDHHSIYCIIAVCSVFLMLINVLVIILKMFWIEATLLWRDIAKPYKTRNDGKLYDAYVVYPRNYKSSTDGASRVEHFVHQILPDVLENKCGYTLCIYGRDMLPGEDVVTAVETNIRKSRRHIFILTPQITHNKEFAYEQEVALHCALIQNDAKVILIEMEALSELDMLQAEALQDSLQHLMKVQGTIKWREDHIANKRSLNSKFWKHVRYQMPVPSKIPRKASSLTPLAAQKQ
Active calls of the source: *; i = inactive; ! = a repeat was not active. Only a selection was taken, and hits are over-represented in it overall.

SMILES	ST2 IL33 inh
Cc1nc([N+](=O)[O-])cn1CC(=O)c1ccccc1	i
NC(CO)C(O)c1ccc([N+](=O)[O-])cc1 (stereo not drawn)	i
CCOc1ccc(C2=C(CN(C)C)C(c3ccc(F)cc3)c3ccccc3O2)cc1 (stereo not drawn)	40%*
Cc1nnc2n1N=C(c1ccc(Cl)cc1)CS2	39%*!
COc1cc(C)c(/C=C2/N=C(c3ccccc3)OC2=O)cc1C(C)C	i
Cc1ccc(C(C)C)c(OCCN2CC(C)OC(C)C2)c1 (stereo not drawn)	i
COc1ccc(NC(=O)c2ccc(CN3CCC[C@@H]3C(N)=O)cc2)cn1	i
COc1nc(-c2ccccc2)cc(-c2ccccc2)c1C#N	i
O=[N+]([O-])c1cccc(C2NCCc3c2[nH]c2ccccc32)c1 (stereo not drawn)	i
CN(CCNC(=O)C1CCCN1c1nnc(N2CCCC2=O)s1)C1CCCCC1 (stereo not drawn)	i
CC(C)NC(=O)CCS(=O)(=O)c1cccc2nonc12	i
CCOc1ccc2oc(-c3ccccc3)c(C(=O)O)c2c1	i
CCOc1ccc(N2C(=O)CC(N3CCN(c4ccc(F)cc4)CC3)C2=O)cc1 (stereo not drawn)	i
COc1ccccc1-c1ccnc(N[C@H]2CO[C@H]3[C@@H]2OC[C@@H]3NS(=O)(=O)c2cccc3cccnc23)n1	i
Cc1csc(=Nc2ccccc2)n1-c1ccccc1	32%*
CCCCNC(=O)CCCn1c(=O)[nH]c2ccc(Br)cc2c1=O	i
Cc1c(C)n(CC(O)CNC(C)(C)C)c2ccccc12 (stereo not drawn)	i
O=C1N=C(c2ccccc2)C(c2ccccc2)N1 (stereo not drawn)	i
COc1ccccc1N1CCN(C(=O)Nc2ccc([N+](=O)[O-])cc2)CC1	i
Cc1nc2ncccn2c1-c1csc(Nc2cccc([N+](=O)[O-])c2)n1	37%*
CC(=O)Nc1ccc(NC(=O)CCCC(=O)O)cc1	i
O=C(COc1ccccc1)OCC(=O)N1c2ccccc2Sc2ccccc21	i
O=C(CSc1nc2c(sc3ccccc32)c(=O)n1-c1ccccc1)N1CCCC1	i
O=C(O)c1c[nH]c2ccc(S(=O)(=O)N3CCN(c4ccccc4F)CC3)cc2c1=O	i
Cc1nn(Cc2ccccc2Cl)c(C)c1NC(=O)c1cc(-c2ccc(F)cc2)on1	i
SMILES	ST2 IL33 inh
CC(C)c1cc(C2CCN(C(=O)c3cc(C(C)C)no3)CC2)[nH]n1	i
CCc1c(C)sc(NC(=O)c2noc3c2CCCC3)c1C#N	i
CCC(C(=O)Nc1cc(Cl)ccc1OCc1cc(=O)n2oc(C)cc2n1)c1ccccc1 (stereo not drawn)	i
COc1ccc(-c2nn(-c3ccccc3C)cc2CNCCN2CCOC2=O)cc1F	i
CCOc1cc(C2C(C#N)=C(N)Oc3n[nH]c(COC)c32)ccc1OC (stereo not drawn)	i
CNC(=O)c1ccc(OC)c(-c2cc(F)ccc2C)c1	i
O=[N+]([O-])c1ccc(C2CNC(c3ccc4c(c3)OCO4)O2)cc1 (stereo not drawn)	i
O=S(=O)(NCCc1ccccc1Cl)c1cccc2nonc12	i
COc1cccc(NC(=O)CSc2c3c(nc4ccccc24)CCC3)c1	i
COc1ccc(CNC(=O)C2(O)c3ccccc3NC(=O)N2c2cccc(OC)c2)cc1 (stereo not drawn)	i
CCN1CCN(C(=O)CCC2CCN(CC3=CC[C@H]4C[C@@H]3C4(C)C)CC2)CC1	i
CCOc1ccc(Cl)cc1S(=O)(=O)NCc1ccc2c(c1)OCO2	i
CCOc1ccc2nc(N3CCCC(N4CCN(c5nonc5C)CC4)CC3)nc(C)c2c1 (stereo not drawn)	i
Cc1c(NC(=O)CN2C(=O)c3cccc([N+](=O)[O-])c3C2=O)c(=O)n(-c2ccccc2)n1C	i
COC(=O)[C@@H]1C[C@@H](NC(=O)CCc2nc3c(C)c(C)ccc3[nH]2)CN1C	i
COc1ccc(CN(C)C(=O)c2ccc(-n3cnnc3)cc2)c2cccnc12	i
Cc1ccc(S(=O)(=O)ON=C2C=CC(=O)C=C2)cc1	47%*
CN1C(=O)C2(CCN(C(=O)NCc3ccco3)CC2)c2ccccc21	i
NC(=O)[C@H](CC1CCCCC1)NC(=O)[C@@H]1CN(C(=O)Nc2ccccc2)CCN1S(=O)(=O)c1ccccc1	i
COc1ccc(-c2noc([C@@H]3C[C@H](NC(=O)NC(C)C)CN3C)n2)cc1	42%*
O=C1S/C(=C\c2ccc(Cl)cc2Cl)C(=O)N1CN1CCOCC1	i
Cc1nn(C)c(C)c1CCC(=O)N1CCCC(O)(CN(C)C)CC1 (stereo not drawn)	i
O=C1C2C3c4ccccc4C(c4ccccc43)C2C(=O)N1c1ccc2c(c1)OCO2 (stereo not drawn)	i
CCC(=O)N1N=C(C(F)(F)F)CC1(O)c1ccc(F)cc1 (stereo not drawn)	i
CN1C[C@@H](NC(=O)Nc2cccc(F)c2)C[C@H]1c1nc(-c2ccc(F)cc2)no1	36%*
SMILES	ST2 IL33 inh
CCOc1ccc(S(=O)(=O)NCc2ccco2)c2cccnc12	i
O=C(C1CC1)N1CCc2cc(Br)cc(S(=O)(=O)NC3CCCCCC3)c21	i
COc1ccc(N2C(=O)CC(N(C)Cc3ccccc3)C2=O)cc1 (stereo not drawn)	i
CCC(C)NC(=O)c1cc2cc3ccc(Cl)cc3nc2o1 (stereo not drawn)	31%*!
C=CCNC(=O)c1cccc(Br)c1	i
CCc1cc2cnsc2s1	i
COCCn1cc(C(=O)NCc2ccc(C)o2)c2c3ccccc3n(C)c2c1=O	i
CN(C)c1ccc(CNc2ccc3c(c2)ncn3C)cc1	46%*!
OCC1CCCN1Cc1cccc(Cl)c1 (stereo not drawn)	i
COc1cc(C=Nc2ccc(Nc3ccccc3)cc2)c([N+](=O)[O-])cc1OC	57%*
COc1ccc(/C=C/c2nc(-c3ccccc3O)n(-c3ccccc3)n2)cc1OC	36%*
O=[N+]([O-])c1ccccc1CN1C[C@H](O)C[C@H]1c1nc(Cc2ccc(F)cc2Cl)no1	i
CCC1C(=O)C(C)(C)C(=O)OC1c1ccccc1[N+](=O)[O-] (stereo not drawn)	i
CC(C)N1CCN(C(=O)c2ccc(-n3cnnn3)cc2)CC1C (stereo not drawn)	i
Oc1cccc2ccc(/C=C/c3cc4c(cc3Br)OCO4)nc12	32%*
Cc1cccc(OCc2nnc(SCC(=O)Nc3ccc(C)c(C)c3)o2)c1	i
C#CCOc1c(Br)cc(C=O)cc1OCC	i
CC(C)c1ccc(C(=O)Nc2cccc(-c3nc4ncccc4o3)c2)cc1	i
O=[N+]([O-])c1ccccc1/C=C/c1ccc2cccc(O)c2n1	41%*
CCOCCCn1c(=N)c(C#N)cc2c(=O)n3cccc(C)c3nc21	i
COc1ccc(C2CC(c3ccccc3)=NN2S(=O)(=O)c2ccccc2)cc1 (stereo not drawn)	i
O=C1c2ccccc2C(=O)N1c1cccc(-c2csc(=Nc3ccccc3)n2CCO)c1	48%*
COc1cc2c(C(=O)NCc3ccco3)cn(C)c(=O)c2cc1OC	i
CCN(CC)c1ccc(N=Cc2ccc(N(CC)CC)cc2O)cc1	60%*
COc1ccc(Cl)cc1C(=O)Nc1ccc(C)c(-c2nc3ncccc3o2)c1	35%*
COc1ccc(NC(=O)NCCc2nc3cccnc3n2Cc2ccc(C)cc2)cc1OC	i
